Screens deposited in PubChem by National Center for Advancing Translational Sciences (NCATS).
PLK1 PBD block = PLK1 (human) polo-box domain binding inhibition; P53350; Potency, µM, inactives show max response, negative = inhibition, hits mostly inhibitors; Plk1 PBD binding of FITC phosphopeptide, fluorescence polarization; 2.8% of 360,000 active; also: potency is read from the fitted curve at half-maximal effect; series mostly up to about 57 µM; % is scaled to controls: 0 for no effect and ±100 for the full control effect; nearly all actives have a fitted effect of over 65% in size
Target sequence (P53350 whole entry, looked up, the tested form may be a part): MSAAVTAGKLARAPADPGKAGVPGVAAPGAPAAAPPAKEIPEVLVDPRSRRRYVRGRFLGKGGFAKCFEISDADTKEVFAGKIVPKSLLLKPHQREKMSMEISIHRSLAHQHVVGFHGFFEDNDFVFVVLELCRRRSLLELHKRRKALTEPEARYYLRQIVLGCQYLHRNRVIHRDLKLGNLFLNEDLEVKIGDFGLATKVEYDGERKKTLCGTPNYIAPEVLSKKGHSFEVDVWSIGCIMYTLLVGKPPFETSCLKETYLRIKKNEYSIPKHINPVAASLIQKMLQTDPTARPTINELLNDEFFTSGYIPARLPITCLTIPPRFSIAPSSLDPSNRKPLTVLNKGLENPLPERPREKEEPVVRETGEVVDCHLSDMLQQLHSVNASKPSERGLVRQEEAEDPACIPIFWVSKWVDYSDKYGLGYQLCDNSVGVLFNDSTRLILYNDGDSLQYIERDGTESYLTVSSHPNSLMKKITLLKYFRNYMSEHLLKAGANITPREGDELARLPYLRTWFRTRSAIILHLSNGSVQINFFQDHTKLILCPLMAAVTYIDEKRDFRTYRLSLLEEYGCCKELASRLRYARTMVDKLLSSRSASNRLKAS
PKM2 act = increases activity of human pyruvate kinase M2; 0.34% of 260,000 active; Potency, µM (doses to about 57.5 µM), for inactives: top-dose activation, usual class: activators; purified PKM2, Kinase-Glo ATP luminescence, activation; response scale: 0% is enzyme alone, no compound; P14618; also: potency is read from the fitted curve at half-maximal effect; % is scaled to controls: 0 for no effect and ±100 for the full control effect; nearly all actives have a fitted effect of over 55% in size
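hPK-M2, >95% pure; 0.1 mM ADP / 0.5 mM PEP final; imidazole pH7.2 buffer w/ 7 mM MgCl2, 50 mM KCl; 1 h RT; Kinase-Glo lum. Intermediate enzyme activity for dual inhibitor/activator qHTS.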
Mito fusion act = inhibitors of mitochondrial division or activators of mitochondrial fusion; 0.23% of 320,000 active; Potency, µM (highest dose often 46.1 µM), inactives show top-dose growth rescue (activation), actives largely listed as activators; S. cerevisiae fusion-defective mutant growth rescue, CellTiterGlo 48 h; also: potency is read from the fitted curve at half-maximal effect; % of control where 0% means no effect; nearly all actives have a fitted effect of over 45% in size
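Temperature-sensitive fusion-defective S. cerevisiae (e.g. fzo1-1, mgm1-5) were grown with compound in YPEG medium (3% ethanol, 3% glycerol) for 48 hours at 37C. Growth rescue was measured as viability by CellTiterGlo luminescence after 10 minutes at ambient.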
GLS inhibitor = inhibitors of human glutaminase (GLS). O94925. GLS enzymatic activity, qHTS titration. Potency, µM (doses to about 45.5 µM), for inactives: at the highest dose activity change, negative = inhibition, usual class: inhibitors. 0.21% of 410,000 active; also: potency is read from the fitted curve at half-maximal effect; % is scaled to controls: 0 for no effect and ±100 for the full control effect
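Glutamate formation by hKGA was monitored fluorometrically using coupled glutamate oxidase, HRP and Amplex Red. Substrate was added as 1 mM L-glutamine solution; incubation was 30 min at RT after an initial read.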
VDR inhibitor = inhibitors of human vitamin D receptor; Potency, µM, inactives show max response, negative = inhibition, most hits filed as inhibitors; VDR-SRC2-3 peptide fluorescence polarization, 2 h; 0.93% of 400,000 active; AID 504847; also: potency is read from the fitted curve at half-maximal effect; % is scaled to controls: 0 for no effect and ±100 for the full control effect
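Inhibition of the VDR/SRC2-3 peptide interaction is quantified by fluorescence polarization. Compounds (23 nl, pintool) incubate with the reagents for 2 hours at ambient room temperature.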
KAT2A inh = blocks human GCN5L2 histone acetyltransferase | Q92830 | GCN5L2 HAT assay, ThioGlo1 CoA-SH fluorescence | Potency, µM (top dose mostly 58.9 µM), for the others: top-dose activity change, negative = inhibition, usual class: inhibitors | 0.21% of 390,000 active | AID 504327; also: potency is read from the fitted curve at half-maximal effect; % is scaled to controls: 0 for no effect and ±100 for the full control effect
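Preincubate 20nM GCN5L2 with compound 15 min, RT → add 50uM ThioGlo1 + 75uM H3(1-25) + 70uM acetyl-CoA → read fluorescence 0 and 20 min. Primary qHTS; fluorescent artifacts likely.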
USP1-UAF1 confirm = USP1-UAF1 deubiquitinase inhibition validated; Potency, µM (highest dose often 56.8 µM), for inactives: at the top dose activity change, negative = inhibition, usual class: inhibitors; AID 540327; 50% of 50 active; Ub-Rhodamine cleavage, fluorescence kinetic read; shares compounds with VDR inhibitor
VDR confirm = confirmation of human vitamin D receptor inhibitors; Potency, µM, hits mostly inhibitors; shares compounds with VDR inhibitor; VDR-coactivator inhibition assay, qHTS confirmation; AID 602199; 89% of 840 active; also: potency is read from the fitted curve at half-maximal effect
VDR FP = blocks human VDR-coactivator binding in fluorescein assay; shares compounds with VDR inhibitor; VDR-coactivator binding, fluorescein fluorescence polarization; Potency, µM (doses to about 57.1 µM), inactives show at the highest dose activity change, negative = inhibition, most hits filed as inhibitors; 48% of 840 active; AID 602200; also: potency is read from the fitted curve at half-maximal effect
VDR bla = confirmation of human vitamin D receptor inhibitors in reporter cells; AID 602202; 23% of 840 active; VDR beta-lactamase reporter cells, FRET ratio; cells co-treated with VDR agonist LG190178; Potency, µM (doses to about 46.1 µM), inactives show at the highest dose activity change, negative = inhibition, hits mostly inhibitors; shares compounds with VDR inhibitor; also: potency is read from the fitted curve at half-maximal effect; % is scaled to controls: 0 for no effect and ±100 for the full control effect
VDR cytotox = cytotoxic in counter-screen for VDR inhibitors; AID 602204; Potency, µM (series often up to 48.3 µM), without a hit: top-dose activity change, negative = cytotoxicity, usual class: cytotoxic; cytotoxicity counter-screen, cell viability, qHTS; 18% of 840 active; shares compounds with VDR inhibitor;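 also: potency is read from the fitted curve at half-maximal effect; plate controls were DMSO for no effect and high-concentration cycloheximide for full effect; nearly all actives have a fitted effect of over 75% in size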
Starred values were filed as active, the others as inactive; u = inconclusive; x = no result shown; [ ] = another dose, or the depositor's remark. In the library only some 3.4% were active in any assay of this set; here they are far more common. Calls follow the shape of the dose curve; as a rule, active = well fitted curve in the direction sought with a large enough effect; inconclusive = small, poorly fitted or top-dose-only effect, or another doubt; inactive = no such curve, though single readings can be large; an effect the other way counts as inactive or inconclusive.

SMILES	PLK1 PBD block	PKM2 act	Mito fusion act	GLS inhibitor	VDR inhibitor	KAT2A inh	VDR confirm	VDR FP	VDR bla	VDR cytotox	others
CC1(C)C(=O)NC2=C1C(=O)C(=O)c1ccccc12	x	x	x	x	44.7µM*	12.3%	x	x	x	x	USP1-UAF1 confirm=0.835µM*
O=C(CCCn1c(SCC(=O)NCC2CCCO2)nc2ccccc2c1=O)NCc1ccccc1 (stereo not given)	-1.0%	-4.2%	-1.0%	9.4%	1.9%	-6.2%	x	x	x	x
CC(=O)N(CC(O)CO)c1c(I)c(C(=O)NCCO)c(I)c(C(=O)NCC(O)CO)c1I (stereo not given)	x	x	x	1.8%	x	x	x	x	x	x
O=S(=O)(/N=S1/CC=CCN1S(=O)(=O)c1ccccc1)c1ccccc1 (stereo not given)	1.5µM*	3.6%	-7.5%	8.7%	3.55µM*	-21.4%	5.32*	u	-4.4%	21.9%
COc1ccc(Cc2c(O)nc(SC)n(C(C)=O)c2=O)cc1	-13.9%	3.4%	-1.5%	7.0%	u	-9.7%	u	5.62µM*	7.0%	5.8%
CN(Cc1nccn1C)C(=O)c1cc(COc2cccc(C(F)(F)F)c2)on1	-11.9%	x	-6.9%	0.8%	-7.9%	-28.4%	x	x	x	x
Cc1ccc(NC(=O)Cn2c(=O)c(CNc3ccccc3)cc3cc4c(cc32)OCCO4)cc1	x	x	x	-19.5%	1.9%	-5.8%	x	x	x	x
COc1ccc(C(=O)NNc2ncnc3c2cnn3-c2ccc(C)cc2C)cc1	x	x	x	19.1%	9.6%	-2.0%	x	x	x	x
CCCCn1c(N)c(N(C(=O)CSc2nncn2-c2ccccc2)C2CCCC2)c(=O)[nH]c1=O	-2.9%	x	x	-0.9%	7.9%	x	x	x	x	x
O=C(O)c1ccc(/C=N/N2CCN(C3c4ccccc4-c4ccccc43)CC2)cc1	u	-2.5%	-1.1%	-1.8%	-14.1%	0.5%	x	x	x	x
CS(=O)(=O)c1ncc(Cl)c(C(=O)Nc2ccc(OC(F)F)cc2)n1	23.8µM*	-0.9%	-21.5%	17.7%	10µM*	-4.2%	8.44*	8.91µM*	u	13µM*
COc1cccc(N2CCN(C(=O)C3CCN(S(=O)(=O)c4c(C)noc4/C=C/c4ccccc4F)CC3)CC2)c1	x	x	x	4.2%	2.1%	-4.4%	x	x	x	x
CCOC(=O)c1c(-c2ccccc2)csc1NC(=O)c1cc(-c2cccc(OC)c2)on1	x	x	x	-10.2%	79.4µM*	-13.2%	22.4*	15.8µM*	-15.8%	-2.7%
N#Cc1nc(-c2cccc3ccccc23)oc1NCC#CCOC(=O)c1cccs1	x	x	-18.1%	x	x	-9.8%	x	x	x	x
CCOC(=O)c1c(C)[nH]c(/C(C)=N/O)c1C	-7.7%	-3.8%	-0.8%	18.1%	15.2%	0.3%	x	x	x	x
C=CCn1c(Sc2ncc([N+](=O)[O-])s2)n[nH]c1=O	1.19µM*	15.0%	-13.8%	-1.9%	28.2µM*	u	15*	u	25.9µM*	u
O=C(CCS(=O)(=O)c1nc(-c2cccs2)cc(C(F)(F)F)n1)Nc1ccc(F)c(Cl)c1	x	x	x	0.2%	22.4µM*	-2.4%	3.16*	3.55µM*	u	u
CC(C)c1nnc(NC(=O)CCS(=O)(=O)c2nc(-c3cccs3)cc(C(F)(F)F)n2)s1	u	10.7%	-15.0%	9.0%	22.4µM*	-9.0%	9.47*	u	u	u
COc1ccc(C2=CC(=O)N(Nc3ccccc3)C2=O)cc1	-24.9%	18.4%	0.9%	9.6%	u	-5.3%	3.16*	3.55µM*	-6.6%	12.7%
O=C(Nc1cccc(C(F)(F)F)c1)c1cccnc1N1CCN(c2ccccc2)CC1	-2.5%	-5.4%	9.3%	9.9%	0.2%	-14.3%	x	x	x	x
Cc1ccc(OCc2cc(C(=O)N(C)CC3CCOCC3)no2)cc1C	-4.7%	0.2%	-4.8%	2.3%	-9.3%	-4.3%	x	x	x	x
CC1CC(=O)C2=C(C1)Nc1nc3ccccc3n1C2c1cccnc1 (stereo not given)	-13.6%	-0.3%	-1.2%	-17.1%	-16.9%	-16.5%	x	x	x	x
COc1ccc(Cl)cc1NC(=O)CCS(=O)(=O)c1nc(-c2cccs2)cc(C(F)(F)F)n1	x	x	x	7.4%	20µM*	-6.3%	5.01*	3.55µM*	18.4µM*	u
N#CC(C#N)=NNc1ccc(S(=O)(=O)N2CCCCC2)cc1	-24.1%	17.8%	10.5%	-3.7%	8.91µM*	-14.1%	6.7*	3.16µM*	-8.3%	u
COc1ccc(OC)c2c1C(=O)C(Cl)=C(Cl)C2=O	2.12µM*	-3.9%	2.0%	3.6%	22.4µM*	12.6µM*	8.44*	u	1.64µM*	5.17µM*
SMILES	PLK1 PBD block	PKM2 act	Mito fusion act	GLS inhibitor	VDR inhibitor	KAT2A inh	VDR confirm	VDR FP	VDR bla	VDR cytotox	others
Cc1cc(C)nc(S/C=C/C(=O)c2ccccc2F)n1	4.74µM*	5.0%	-3.5%	-4.1%	u	-10.7%	2*	1.58µM*	16.4µM*	16.8µM*
CN(C(=O)NC(=O)C1=C(N2CCOCC2)/C(=C/c2ccccc2)CC1)S(C)(=O)=O	-24.3%	3.1%	-1.0%	24.3%	8.2%	-13.3%	x	x	x	x
O=C(O)c1nn2c(c1Br)NC(c1ccccc1)CC2C(F)(F)F (stereo not given)	1.4%	1.3%	0.1%	14.8%	5.8%	-3.0%	x	x	x	x
Cc1ccc(S(=O)(=O)N2CCCCC2)cc1NC(=O)Cn1ccc(C(F)(F)F)n1	-10.1%	-1.9%	-0.3%	-20.4%	-27.3%	-1.8%	x	x	x	x
O=C(O)c1ccc(COc2ccc3ccccc3c2/C=C2/NC(=O)N(c3ccccc3)C2=O)cc1	-18.2%	8.9%	-3.4%	1.5%	6.4%	-12.7%	x	x	x	x
COc1ccc(/C=C2\N=C(C)OC2=O)cc1[N+](=O)[O-]	u	-2.1%	2.1%	-12.5%	79.4µM*	-10.2%	10.6*	u	29.1%	14.6%
CN(C)S(=O)(=O)c1cccc(NC(=O)c2cccc(S(=O)(=O)N3CCCCC3)c2)c1	-0.3%	x	-1.4%	2.1%	-17.5%	-26.9%	x	x	x	x
CCS(=O)(=O)c1ncc(Cl)c(C(=O)Nc2ccc(S(=O)(=O)N(C)c3ccccc3)cc2)n1	u	x	-7.8%	u	u	-17.2%	4.47*	u	u	7.52µM*
Cc1nc2ccc(N=NN(C)C)cc2[nH]1	-12.2%	10µM*	1.1%	0.4%	50.1µM*	u	21.2*	u	7.2%	u
